Laboratory results from PubChem BioAssay.
Activity calls are given as the source filed them.

What was measured:
[1] = test system: PRMT1 (protein arginine N-methyltransferase 1); test: small molecules binding arginine methyltransferase PRMT1 – biochemical, small-molecule microarray, 635 nm fluorescence, primary screen (AID 1088); conditions: higher = more signal;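 note: binding of Prmt1 protein to compounds spotted on small-molecule microarray slides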
[2] = growth effects on S. cerevisiae YJM789 – YJM789 clinical isolate, OD600, 24 h, basal, primary screen (AID 1089); conditions: higher = more signal, called active from +8 up or from −8 down;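 note: growth of clinical yeast isolate S. cerevisiae YJM 789 seeded 1000 cells per well; test concentration not given here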
[3] = S. pombe growth modifiers, basal conditions – strain 972, OD600, 24 h, no modulator, primary screen (AID 1090);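 note: basal condition with compound alone and no growth modifier present; test concentration not given here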; conditions: S. pombe 972 growth, higher = more signal, called active from +8 up or from −8 down
[4] = budding yeast growth modifiers under rapamycin – strain BY4716, OD600, 96 h, primary screen (AID 1091); note: test concentration not given here; conditions: S. cerevisiae BY4716 + rapamycin, higher = more signal, called active from +8 up or from −8 down
[5] = target: Torsin-1A-interacting protein 2 (Homo sapiens) (UniProt Q8NFQ8); test: small molecules binding lysate-expressed LULL1 – cell lysate, human LULL1 lysate, 635/667 nm fluorescence, primary screen (AID 1092); conditions: small-molecule microarray, hLULL1 lysate binding, 635 nm fluorescence; higher = more signal;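 note: probe is lysate of COS7 cells overexpressing human LULL1; score merges per-feature 667 nm fluorescence with signal-to-noise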
Torsin-1A-interacting protein 2 (Homo sapiens), sequence (Q8NFQ8 whole entry, looked up): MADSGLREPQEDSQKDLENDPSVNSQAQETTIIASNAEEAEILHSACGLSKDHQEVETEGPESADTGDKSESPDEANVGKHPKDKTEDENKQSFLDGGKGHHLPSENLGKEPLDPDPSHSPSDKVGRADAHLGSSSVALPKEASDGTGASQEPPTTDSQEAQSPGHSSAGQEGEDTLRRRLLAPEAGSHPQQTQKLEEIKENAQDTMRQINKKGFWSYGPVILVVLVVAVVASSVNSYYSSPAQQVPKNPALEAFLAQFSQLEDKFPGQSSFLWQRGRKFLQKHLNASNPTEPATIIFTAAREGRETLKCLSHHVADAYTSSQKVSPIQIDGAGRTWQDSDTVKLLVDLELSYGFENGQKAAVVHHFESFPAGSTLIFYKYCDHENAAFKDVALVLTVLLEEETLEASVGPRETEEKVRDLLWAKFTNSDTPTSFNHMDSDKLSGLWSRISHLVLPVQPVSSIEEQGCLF

[6] = optical density change of DRC41 E. coli – strain DRC41, OD650, 24 h, E. coli filamentation project, primary screen (AID 1093);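 note: MC1000 strain lacking acrAB efflux and sulA so SOS filamentation is blocked; test concentration not given here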; conditions: E. coli DRC41 growth, higher = more signal, called active from +8 up or from −8 down
[7] = probe aLefty2 binding to arrayed compounds – biochemical, biotinylated probe, 635/667 nm fluorescence, primary screen (AID 1094); conditions: small-molecule microarray, higher = more signal;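 note: score merges spot fluorescence near 667 nm with spot signal-to-noise ratio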
[8] = test system: Noggin (protein binding on small-molecule microarray); test: small molecules binding Noggin protein – biochemical, 635/667 nm fluorescence, primary screen (AID 1095); conditions: 635 nm fluorescence, higher = more signal;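 note: score merges 667 nm feature fluorescence with signal to noise over triplicate slides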
[9] = target: Neurogenic locus notch homolog protein 3 (Homo sapiens) (UniProt Q9UM47); test: small molecules binding NOTCH3 protein – biochemical, 635/667 nm fluorescence, primary screen (AID 1096); conditions: small-molecule microarray, 635 nm fluorescence, higher = more signal
Neurogenic locus notch homolog protein 3 (Homo sapiens), sequence (Q9UM47 whole entry, looked up): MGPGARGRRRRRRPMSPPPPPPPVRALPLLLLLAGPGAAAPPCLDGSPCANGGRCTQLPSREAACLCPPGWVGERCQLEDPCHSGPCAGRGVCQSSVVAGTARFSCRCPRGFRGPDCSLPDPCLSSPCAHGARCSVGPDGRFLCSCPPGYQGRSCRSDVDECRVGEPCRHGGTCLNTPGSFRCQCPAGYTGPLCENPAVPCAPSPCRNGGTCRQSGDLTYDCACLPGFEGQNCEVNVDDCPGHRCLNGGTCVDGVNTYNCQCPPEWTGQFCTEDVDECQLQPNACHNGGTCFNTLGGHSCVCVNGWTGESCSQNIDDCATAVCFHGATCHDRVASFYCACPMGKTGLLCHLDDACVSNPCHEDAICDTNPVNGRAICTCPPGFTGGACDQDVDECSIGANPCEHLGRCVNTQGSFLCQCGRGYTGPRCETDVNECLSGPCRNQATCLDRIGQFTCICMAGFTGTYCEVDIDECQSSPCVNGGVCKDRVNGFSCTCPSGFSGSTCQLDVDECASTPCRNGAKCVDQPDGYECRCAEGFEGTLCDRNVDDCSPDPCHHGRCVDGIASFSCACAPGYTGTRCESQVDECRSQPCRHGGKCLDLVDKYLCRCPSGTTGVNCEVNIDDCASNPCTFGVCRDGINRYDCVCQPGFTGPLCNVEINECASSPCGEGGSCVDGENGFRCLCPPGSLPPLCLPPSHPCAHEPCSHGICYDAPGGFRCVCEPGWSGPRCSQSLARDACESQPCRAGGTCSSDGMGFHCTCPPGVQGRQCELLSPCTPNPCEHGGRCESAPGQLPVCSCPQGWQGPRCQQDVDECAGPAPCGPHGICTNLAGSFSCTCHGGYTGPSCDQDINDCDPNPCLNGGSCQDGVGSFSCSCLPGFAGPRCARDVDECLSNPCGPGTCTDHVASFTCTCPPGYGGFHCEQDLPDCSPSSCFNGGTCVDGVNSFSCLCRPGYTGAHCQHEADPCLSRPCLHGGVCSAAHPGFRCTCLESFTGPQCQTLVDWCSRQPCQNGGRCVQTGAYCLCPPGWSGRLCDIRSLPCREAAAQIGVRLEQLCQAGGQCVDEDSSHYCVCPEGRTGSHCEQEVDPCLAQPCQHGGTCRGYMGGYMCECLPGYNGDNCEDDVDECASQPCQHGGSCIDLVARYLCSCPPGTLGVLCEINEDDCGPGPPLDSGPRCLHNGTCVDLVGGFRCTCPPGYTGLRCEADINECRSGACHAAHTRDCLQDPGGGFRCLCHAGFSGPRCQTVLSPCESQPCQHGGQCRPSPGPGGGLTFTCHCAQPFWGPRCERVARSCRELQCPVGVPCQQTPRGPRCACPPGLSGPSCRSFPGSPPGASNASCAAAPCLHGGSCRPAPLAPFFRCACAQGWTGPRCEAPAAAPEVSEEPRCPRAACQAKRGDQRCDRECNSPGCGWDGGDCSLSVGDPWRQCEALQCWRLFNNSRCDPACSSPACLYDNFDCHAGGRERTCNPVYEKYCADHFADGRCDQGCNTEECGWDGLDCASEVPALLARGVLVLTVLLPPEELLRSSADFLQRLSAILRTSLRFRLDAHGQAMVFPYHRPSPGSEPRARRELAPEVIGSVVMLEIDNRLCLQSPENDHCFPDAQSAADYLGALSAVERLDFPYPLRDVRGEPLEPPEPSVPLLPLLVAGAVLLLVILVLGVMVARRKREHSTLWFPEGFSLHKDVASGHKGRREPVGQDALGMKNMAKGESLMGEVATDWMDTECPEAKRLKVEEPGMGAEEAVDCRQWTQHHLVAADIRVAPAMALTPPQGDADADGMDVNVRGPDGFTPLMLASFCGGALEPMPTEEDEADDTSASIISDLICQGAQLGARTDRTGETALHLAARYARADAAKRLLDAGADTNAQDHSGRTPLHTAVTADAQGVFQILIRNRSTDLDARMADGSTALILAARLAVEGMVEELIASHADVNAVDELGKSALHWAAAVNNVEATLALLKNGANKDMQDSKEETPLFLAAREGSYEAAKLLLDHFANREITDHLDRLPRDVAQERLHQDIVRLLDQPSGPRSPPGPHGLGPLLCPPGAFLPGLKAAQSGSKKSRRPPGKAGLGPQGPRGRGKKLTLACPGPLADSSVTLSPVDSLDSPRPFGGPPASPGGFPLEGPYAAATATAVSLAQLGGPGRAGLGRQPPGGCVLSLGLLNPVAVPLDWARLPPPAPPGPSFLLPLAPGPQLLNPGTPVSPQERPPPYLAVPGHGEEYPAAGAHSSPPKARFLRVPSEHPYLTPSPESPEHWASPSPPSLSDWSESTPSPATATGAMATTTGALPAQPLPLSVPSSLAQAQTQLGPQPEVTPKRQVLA

[10] = probe aEGFR binding to arrayed compounds – biochemical, biotinylated probe, 635/667 nm fluorescence, primary screen (AID 1097); conditions: small-molecule microarray, higher = more signal;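 note: probe is a biotinylated anti-EGFR antibody binding compounds printed on slides; score combines fluorescence near 667 nm and signal to noise of each spot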
[11] = test system: Plasmodium falciparum Sir2 (PF13_0152, Sir2A); test: Plasmodium falciparum Sir2A binding compounds – biochemical, small-molecule microarray, 635 nm fluorescence, primary screen (AID 1098); conditions: fluorescence 635 nm, higher = more signal;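 note: score merges spot fluorescence intensity with its signal-to-noise ratio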
[12] = probe aDKK1 binding to arrayed compounds – biochemical, biotinylated probe, 635/667 nm fluorescence, primary screen (AID 1099); conditions: small-molecule microarray, higher = more signal;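 note: score merges 667nm spot fluorescence with signal to noise across triplicate slides; reference of the scale not given here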
[13] = probe aCHRDL2 binding to arrayed compounds – biochemical, biotinylated probe, 635/667 nm fluorescence, primary screen (AID 1100); conditions: small-molecule microarray, higher = more signal
[14] = change in splice reporter luminescence, either direction, cell-based, HEK293, spliceosome inhibition project, primary screen (AID 1101); conditions: HEK293 splicing luciferase reporter, 24 h, higher = more signal, called active from +8 up or from −8 down;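 note: HEK293 cells carrying a splicing-competent luciferase reporter gene; test concentration not given here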
[15] = target: Fibroblast growth factor 10 (Homo sapiens) (UniProt O15520); test: compounds binding fibroblast growth factor 10 – biochemical, small-molecule microarray, 635 nm fluorescence, primary screen (AID 1102); conditions: FGF10 binding, fluorescence 635 nm, higher = more signal
Fibroblast growth factor 10 (Homo sapiens), sequence (O15520 whole entry, looked up): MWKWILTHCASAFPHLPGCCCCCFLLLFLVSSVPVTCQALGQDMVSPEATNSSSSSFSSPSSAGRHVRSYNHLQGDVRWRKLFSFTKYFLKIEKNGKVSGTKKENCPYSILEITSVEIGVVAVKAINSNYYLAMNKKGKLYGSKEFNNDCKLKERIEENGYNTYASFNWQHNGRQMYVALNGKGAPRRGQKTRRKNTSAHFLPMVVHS

[16] = test system: glycogen synthase kinase-3 (GSK3A per assay name; protocol says GSK3B); test: compounds binding glycogen synthase kinase-3 – biochemical, small-molecule microarray, 635 nm fluorescence, GSK3A, primary screen (AID 1103); conditions: fluorescence 635 nm, higher = more signal; note: the record names both GSK3A and GSK3B
[17] = target: Epidermal growth factor receptor (Homo sapiens) (UniProt P00533); test: compounds binding epidermal growth factor receptor – biochemical, small-molecule microarray, 635 nm fluorescence, primary screen (AID 1104); conditions: EGFR binding, higher = more signal;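 note: score merges 667 nm emission intensity with spot signal to noise over triplicate slides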
Epidermal growth factor receptor (Homo sapiens), sequence (P00533 whole entry, looked up): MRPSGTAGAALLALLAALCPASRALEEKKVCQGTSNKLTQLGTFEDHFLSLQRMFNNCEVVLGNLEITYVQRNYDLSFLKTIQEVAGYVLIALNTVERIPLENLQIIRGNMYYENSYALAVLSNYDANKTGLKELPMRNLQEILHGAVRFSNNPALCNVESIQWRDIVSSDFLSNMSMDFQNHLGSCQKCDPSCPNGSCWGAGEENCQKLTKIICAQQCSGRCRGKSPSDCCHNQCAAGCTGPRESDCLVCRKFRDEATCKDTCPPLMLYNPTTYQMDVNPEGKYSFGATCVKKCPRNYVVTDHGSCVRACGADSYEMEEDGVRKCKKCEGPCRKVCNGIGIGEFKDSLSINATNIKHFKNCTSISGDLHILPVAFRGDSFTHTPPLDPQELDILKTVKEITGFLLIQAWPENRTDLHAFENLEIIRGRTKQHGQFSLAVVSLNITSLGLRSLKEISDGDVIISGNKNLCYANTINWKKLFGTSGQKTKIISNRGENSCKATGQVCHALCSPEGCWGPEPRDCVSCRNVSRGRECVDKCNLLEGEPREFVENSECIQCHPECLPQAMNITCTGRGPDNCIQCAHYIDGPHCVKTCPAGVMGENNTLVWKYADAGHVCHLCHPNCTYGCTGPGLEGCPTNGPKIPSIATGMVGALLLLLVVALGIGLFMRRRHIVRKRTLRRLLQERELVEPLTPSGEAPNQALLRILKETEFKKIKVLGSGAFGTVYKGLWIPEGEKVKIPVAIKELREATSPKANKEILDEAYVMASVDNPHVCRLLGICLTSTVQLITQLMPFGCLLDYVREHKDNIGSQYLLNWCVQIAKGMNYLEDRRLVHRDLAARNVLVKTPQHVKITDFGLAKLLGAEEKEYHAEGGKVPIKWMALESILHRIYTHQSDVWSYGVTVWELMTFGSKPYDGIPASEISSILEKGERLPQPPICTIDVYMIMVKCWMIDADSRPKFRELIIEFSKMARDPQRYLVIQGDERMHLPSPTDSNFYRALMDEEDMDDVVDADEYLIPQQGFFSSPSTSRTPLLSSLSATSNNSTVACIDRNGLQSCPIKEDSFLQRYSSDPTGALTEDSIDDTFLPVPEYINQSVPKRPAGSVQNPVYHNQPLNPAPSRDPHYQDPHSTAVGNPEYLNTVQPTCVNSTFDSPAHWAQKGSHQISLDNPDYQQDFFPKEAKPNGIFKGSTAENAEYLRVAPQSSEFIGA

[18] = target: Follistatin-related protein 3 (Homo sapiens) (UniProt O95633); test: compounds binding follistatin-related protein 3 – biochemical, small-molecule microarray, 635 nm fluorescence, primary screen (AID 1105); conditions: FSTL3 binding, higher = more signal;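 note: score merges emission near 667 nm and signal to noise per printed spot across three slides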
Follistatin-related protein 3 (Homo sapiens), sequence (O95633 whole entry, looked up): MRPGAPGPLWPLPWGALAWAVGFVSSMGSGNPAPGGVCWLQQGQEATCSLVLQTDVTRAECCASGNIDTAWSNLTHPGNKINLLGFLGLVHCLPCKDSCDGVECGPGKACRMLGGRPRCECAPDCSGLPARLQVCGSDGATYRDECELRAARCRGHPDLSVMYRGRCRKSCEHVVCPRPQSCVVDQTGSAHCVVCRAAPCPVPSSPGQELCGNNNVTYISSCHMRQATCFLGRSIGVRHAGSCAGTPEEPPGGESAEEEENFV

[19] = target: Dickkopf-related protein 1 (Homo sapiens) (UniProt O94907); test: small molecules binding DKK1 protein – biochemical, small-molecule microarray, 635 nm fluorescence scan, primary screen (AID 1106); conditions: higher = more signal;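 note: score merges emission near 667 nm with signal to noise over three replicate slides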
Dickkopf-related protein 1 (Homo sapiens), sequence (O94907 whole entry, looked up): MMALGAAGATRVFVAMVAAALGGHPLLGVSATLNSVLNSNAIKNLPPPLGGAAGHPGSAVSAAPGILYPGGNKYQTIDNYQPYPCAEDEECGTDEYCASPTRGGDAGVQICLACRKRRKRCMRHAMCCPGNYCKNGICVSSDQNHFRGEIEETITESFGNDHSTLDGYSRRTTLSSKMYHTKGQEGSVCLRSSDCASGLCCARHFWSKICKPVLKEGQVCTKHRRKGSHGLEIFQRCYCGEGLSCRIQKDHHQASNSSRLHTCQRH

[20] = test system: Inhibin beta A chain (activin A); test: small molecules binding activin A – biochemical, small-molecule microarray, 635 nm fluorescence scan, primary screen (AID 1107); conditions: INHBA, higher = more signal;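 note: mouse activin A protein probed at 4.33 µg/mL on printed slides; score merges bound-protein fluorescence near 667 nm with spot signal-to-noise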

Structure (SMILES)	composite z-score [1]	z-score [2]	z-score [3]	z-score [4]	composite z-score [5]	z-score [6]	composite z-score [7]	composite z-score [8]	composite z-score [9]	composite z-score [10]	composite z-score [11]	composite z-score [12]	composite z-score [13]	z-score [14]	composite z-score [15]	composite z-score [16]	composite z-score [17]	composite z-score [18]	composite z-score [19]	composite z-score [20]
C[C@H]1CC[C@H]2C(=O)OC(COc3ccc(C(C)(C)C)cc3)CN2[C@@H]1c1ccc(Br)cc1 (stereo not given in full)	1.02	-0.498 (inactive)	-17.9 (active)	-1.73 (inactive)	1.25	1.24 (inactive)	-0.139	0.756	0.165	-0.175	0.528	-0.254	-0.242	-0.216 (inactive)	0.172	0.364	-0.128	0.58	-0.039	0.451
CC(C)=NOC(C)CN1CCCCc2nc(C)c(C)cc21 (stereo not given)	0.434	-0.139 (inactive)	-0.104 (inactive)	-0.0334 (inactive)	1.04	0.194 (inactive)	-0.0441	0.634	-0.0247	-0.027	0.284	-0.261	-0.331	0.19 (inactive)	0.151	0.0285	0.468	0.473	0.619	1.04
CON=C1c2cc(OC)ccc2O[C@H](c2cccc(OC)c2)[C@H]1O	-0.0242	-0.976 (inactive)	-3 (inactive)	-1.75 (inactive)	0.365	0.792 (inactive)	-0.0515	0.588	0.684	0.0242	0.386	-0.0086	-0.365	-0.268 (inactive)	0.934	0.498	0.52	0.81	0.636	0.593
CCOC(=O)CCN1C(=O)[C@H]2[C@H]3[C@H](O)[C@H](O)CC(=NNC(=O)OCC)[C@H]3CC[C@H]2C1=O	0.0158	0.654 (inactive)	-1.45 (inactive)	0.305 (inactive)	0.0756	-0.637 (inactive)	-0.139	0.412	-0.818	-0.12	0.533	-0.55	-0.799	-0.24 (inactive)	0.0385	-0.542	0.459	0.567	0.913	1.26
COc1ccc(O[C@H]2C=C[C@@H](c3ccccc3)O[C@@H]2CON=C(C)CCN2CCCc3nc(C)c(C)cc32)cc1	1.42	-0.571 (inactive)	-0.739 (inactive)	-0.706 (inactive)	1.56	0.766 (inactive)	-0.0511	0.485	1.02	-0.0531	0.625	-0.325	-0.156	-0.204 (inactive)	0.735	0.73	0.227	0.616	0.552	0.917
COc1ccc(O[C@H]2C=C[C@@H](c3ccccc3)O[C@@H]2CON=C2c3cc(OC)ccc3O[C@H](c3cccc(OC)c3)[C@H]2O)cc1	0.554	-0.0549 (inactive)	0.281 (inactive)	-0.0588 (inactive)	0.585	0.0551 (inactive)	-0.231	1.4	0.927	-0.171	-0.177	0.242	-0.279	0.65 (inactive)	0.886	0.192	0.531	0.589	0.434	-0.393
CO[C@H]1COC(=O)[C@H](CCSC)NC(=O)CC=C[C@@H](C)[C@H](OC)COC(=O)[C@@H](OCc2ccccc2)C=C[C@@H]1C	1.56	-0.772 (inactive)	-0.282 (inactive)	-1.65 (inactive)	-1.05	-0.317 (inactive)	-0.0131	1.39	0.472	-0.0531	0.988	-0.488	-0.513	0.45 (inactive)	0.605	0.751	0.975	0.922	1.38	0.824
CC1(C)O[C@H]2O[C@H]([C@H](O)CON=C3[C@H]4CCn5c(=O)n(-c6ccccc6)c(=O)n5[C@H]4[C@H](O)[C@@H]4O[C@H]34)[C@H](O)[C@H]2O1	-0.626	-0.638 (inactive)	-0.347 (inactive)	-0.215 (inactive)	-0.122	0.321 (inactive)	-0.212	0.426	-0.412	-0.219	0.378	-0.179	-0.181	0.407 (inactive)	0.174	0.085	0.249	0.422	0.0043	0.695
CON=C(C)CCN1CCCCc2nc(C)c(C)cc21	0.46	-0.114 (inactive)	-0.0037 (inactive)	-0.508 (inactive)	0.799	0.165 (inactive)	0.0945	0.572	0.397	0.0978	0.636	-0.144	-0.0831	0.248 (inactive)	0.443	0.213	0.657	0.507	0.881	1.52
CCN1C(C)=C(C(=O)OC)[C@@H](c2ccccc2)N2C(=O)[C@](O)(C(=O)OC)CC(C(C)=O)=C12	0.0774	0.02 (inactive)	-1.13 (inactive)	0.712 (inactive)	-0.25	0.302 (inactive)	-0.313	0.768	0.534	-0.0957	-0.166	-0.324	-0.745	0.15 (inactive)	0.302	0.489	0.633	0.557	0.514	0.423
